In the library only some 2.7% were active in any assay of this set; here they are far more common.
pAkt inh – HTS Assay for Inhibitors of Akt Phophorylation: Primary Screen; Neuro2A IGF-stimulated pAkt S473 HTRF, 20 min; stronger effect = lower value; activity change, % for hits at 50 µM; 360,000 compounds, 0.32% hits; AID 651550, 2012; in the data active = activity change below about -80%; inconclusive = mostly about -51% to -80%; note: % is set by controls: 0 for no effect and ±100 for the full control effect
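Neuro2A cells (4,500/well, DMEM with 0.5% FBS) were treated with compound at a single 50 µM final concentration, stimulated with 6 nM IGF for 20 min at 37 °C, and lysed. Phospho-Akt Ser473 was read by HTRF as 665/615 ratio ×10^4.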
gsp antagonist – qHTS for Antagonists of gsp, the Etiologic Mutation Responsible for Fibrous Dysplasia/McCune-Albright Syndrome: qHTS; gsp-mutant cells, cAMP HTRF, 30 min; 340,000 compounds, 0.4% hits; Potency, µM (doses to about 76.9 µM), without a hit: at the top dose activity change, negative = inhibition, actives largely listed as inhibitors; calls by dose curve; cell line not stated here;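 note: intracellular cAMP measured with PDE inhibitor Ro 20-1724 present during compound exposure; potency is the fitted concentration of half-maximal effect; % is set by controls: 0 for no effect and ±100 for the full control effect; nearly all actives have a fitted effect of over 65% in size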
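Cells, 2000/well, grown 16–24 h in DMEM 10% FBS with 0.5 mg/ml G418, then compounds plus […] (300 uM addition stock), 30 min at 37C. cAMP read by HTRF (cAMP-d2 and anti-cAMP antibody-K in lysis buffer) after 30 min RT.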
ClpP mod – qHTS Assay for Activators of ClpP. 340,000 compounds, 1.9% hits. Potency, µM (top dose mostly 57.5 µM), inactives show at the highest dose activity change, negative = active. purified B. subtilis ClpP, FRET peptide cleavage, 20 min. ATP-dependent Clp protease proteolytic subunit (Bacillus subtilis (strain 168)), P80244; active = well fitted falling curve with a large enough effect; inconclusive = small, poorly fitted or top-dose-only effect; inactive = no such curve, though single readings can be large or run the other way; note: potency is the fitted concentration of half-maximal effect; the source files actives as falling curves though it sought activators and does not explain the sign; nearly all actives have a fitted effect of over 65% in size
Target sequence (P80244 whole entry, looked up): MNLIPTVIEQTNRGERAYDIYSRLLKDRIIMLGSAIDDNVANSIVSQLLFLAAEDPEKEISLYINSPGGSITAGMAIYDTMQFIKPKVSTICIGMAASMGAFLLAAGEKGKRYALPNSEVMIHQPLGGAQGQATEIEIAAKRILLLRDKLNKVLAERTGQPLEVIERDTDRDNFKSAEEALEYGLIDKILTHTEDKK
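FRET quenching reversal measured ClpP activation: 10 microg/mL B. subtilis ClpP at pH 8 with the FRET-FV decapeptide, read at 430 nm after 320 nm excitation. The 20-min minus 0-min signal was scaled between DMSO/no-enzyme wells and ADEP (5.8 microM final).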
RXFP1 antagonist – qHTS Assay for Antagonists of the Relaxin Receptor RXFP1; HEK293-RXFP1, relaxin-stimulated cAMP HTRF, 30 min; stronger effect = lower value; activity change, negative = inhibition, % at 57.5 µM; 350,000 compounds, 0.59% hits; AID 1259400, 2018;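 active = activity change of -60% or lower, but not beyond a set lower limit; inconclusive = change between -60% and -40%, or beyond the set limit; inactive = change above -40%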; note: % is set by controls: 0 for no effect and ±100 for the full control effect
gsp agonist – qHTS for Agonist of gsp, the Etiologic Mutation Responsible for Fibrous Dysplasia/McCune-Albright Syndrome: qHTS | 340,000 compounds, 0.13% hits | gsp mutant cells, cAMP HTRF, 30 min | Potency, µM (highest dose often 76.9 µM), inactives show top-dose activation (cAMP increase), usual class: activators; active = well fitted activation curve with a large enough effect; inconclusive = small, poorly fitted or top-dose-only effect, or another doubt; inactive = no such curve, though single readings can be large or run the other way; cell line not stated here;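 note: phosphodiesterase inhibitor Ro 20-1724 added with compounds to block cAMP breakdown; potency is the fitted concentration of half-maximal effect; nearly all actives have a fitted effect of over 60% in size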
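Cells in DMEM/10% FBS with G418 were pretreated with compounds in DMSO plus […] (300 uM stock) for 30 min at 37C. cAMP was measured by HTRF (cAMP-d2 plus anti-cAMP antibody-K) after 30 min at room temperature.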
RXFP1 ag – qHTS Assay for Agonists of the Relaxin Receptor RXFP1. HEK293T-RXFP1 cAMP TR-FRET, 30 min; response scale: percent of porcine relaxin response, buffer zero. Potency, µM (top dose mostly 57.5 µM), for inactives: at the highest dose activation, hits mostly activators. 370,000 compounds, 0.3% hits; active = well fitted activation curve with a large enough effect; inconclusive = small, poorly fitted or top-dose-only effect; note: potency is the fitted concentration of half-maximal effect; % is set by controls: 0 for no effect and ±100 for the full control effect; nearly all actives have a fitted effect of over 60% in size
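HEK293 cells stably expressing RXFP1, treated 30 min at 37C with compounds plus PDE4 inhibitor Ro 20174; cAMP measured by HTRF TR-FRET. Normalized to buffer and 29 nM porcine relaxin; EC50 by Hill fit.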
* marks the source's active call; other numbers are inactive results; i = inactive; ? = inconclusive; · = no result given; ! = not confirmed by another sample; [ ] = another dose, or the depositor's remark.

SMILES	pAkt inh	gsp antagonist	ClpP mod	RXFP1 antagonist	gsp agonist	RXFP1 ag
Cc1cc(/C=C2\SC(=S)N(Cc3ccco3)C2=O)c(C)n1-c1cccnc1	i	1.6%	-4.0%	2.3	-26.0%	-2.3%
c1cc(-c2cc3nc(NC4CCCCC4)ccn3n2)ccc1OCCN1CCOCC1	i	·	4.5%	·	·	·
COC(=O)[C@@H](NCc1cccc(CN([C@H](C(=O)OC)C(C)C)S(C)(=O)=O)c1)C(C)C	i	2.0%	-1.2%	·	·	-2.8%
O=C(C1CCC(=O)N(C2CCCC2)C1)N1CCN(Cc2cccc(F)c2)CC1 (configuration not stated)	i	9.2%	2.1%	5.3	-8.9%	-0.4%
CS(=O)(=O)N1CCN(c2nc(-c3cccs3)nc3ccccc23)CC1	·	·	-7.4%	·	·	·
CC1=C(C#N)C(C)C2=C(CC(C)(C)CC2=O)N1 (configuration not stated)	i	15.9%	17.8µM*	-0.9	3.8%	6.6%
CC12CCC(=O)N1C(C(=O)Nc1nc3ccc(Cl)cc3s1)CS2 (configuration not stated)	i	-16.4%	·	-60.4*	4.4%[15.4 µM]	0.4%
COc1ccc(NC(=O)NCc2cccnc2)c(OC)c1	i	?	-1.4%	-2.6	?	-3.8%
Cc1ccc(C(=O)Nn2c(N)c(S(=O)(=O)c3ccc(C)cc3)c3nc4ccccc4nc32)cc1	i	0.7%	28.2µM*	-34.2	0.5%	3.5%
CN(C(=O)COC(=O)CSc1ccc([N+](=O)[O-])cc1)C1CCS(=O)(=O)C1 (configuration not stated)	i	-0.9%	·	-100.5*	7.6%[15.4 µM]	-0.2%
CC1=C(C(=O)N(C)C)CC(CC(=O)NCc2cccs2)C(=O)N1Cc1ccc(C(C)(C)C)cc1 (configuration not stated)	i	·	1.0%	·	·	·
Cc1cccc(-c2cccc(NC(=O)C3CCCN(C(=O)c4cccnc4)C3)c2)c1 (configuration not stated)	i	-11.9%	0.2%	6.6	?	-0.2%
Cc1ccc(CNC(=O)c2ccc(Cn3nc(C)cc3C)o2)cc1	·	-6.4%	1.3%	-117.2*	10.6%	4.5%
Cc1ccccc1-c1n[nH]c(=S)o1	-102.5%*	40.1%	?	8.8	?	15.8µM*
Nn1c(SCC(=O)N2CCCCC2)nnc1-c1ccncc1	i	2.9%	28.2µM*	-2.7	-53.6%	0.8%
COc1ccc(-c2sc3ccc(OC)cc3c2-c2ccc(OCCN3CCOCC3)cc2)cc1	i	-12.7%	15.8µM*	·	·	·
CC(C)Cc1ccc(CC(=O)O)cc1	·	·	·	-13.0	·	·
O=C(Cc1ccc(Cl)cc1)Nc1ccc(-c2nnc(-c3ccco3)o2)cc1	i	7.9%	31.6µM*	-4.3	1.5%	1.8%
COc1cc(-c2nnc(SCC(=O)NC(C)C)o2)cc(OC)c1OC	·	·	-0.3%	-0.8	·	3.5%
CCCCn1c(/C=C/c2ccco2)nc2ccccc21	i	11.1%	-29.8%	1.5	7.5%	-0.1%
CC(Sc1nc(=O)cc(N)n1CCc1ccccc1)C(=O)Nc1ccc(Cl)cc1 (configuration not stated)	·	·	0.5%	-7.9	·	1.1%
CSc1ncccc1C(=O)OCC(=O)NCCC1=CCCCC1	i	-8.1%	0.5%	-0.7	-83.0%	4.8%
COc1ccc(-c2cc(C(=O)N3CCN(c4ccccc4F)CC3)c3ccccc3n2)c(OC)c1	i	?	28.2µM*	-11.6	25.8%	1.2%
Cn1c(-c2ccc(N)cc2)nc2ccccc21	i	1.5%	2.82µM*!	-4.3	-20.2%	-0.7%
